The text below walks through data of PubChem BioAssay AID651954 (NMMLSC, 2012).

Each structure is given as a SMILES string. About 160 (11%) of roughly 1,500 compounds were called active. Rule as the data show it: active = inhibition above about 60%; inactive = the rest. A selection follows.

This assay can be described thus: inhibitors of lytic granule exocytosis, confirmation, TALL-104 cells, flow cytometry, Cherry Pick01 (AID 651954).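 Also: 0% = stimulated vehicle wells and 100% = unstimulated wells.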 The settings on record: LAMP-1 externalization, at 10 µM, hits give high values, stimulated with PMA plus thapsigargin. (In general: In flow cytometry, cells or beads pass a laser one at a time.)
Usually inhibition stands for the drop in the measured response relative to a control, in per cent. Take `COc1ccc(-c2cn[nH]c2-c2ccc(OC)cc2)cc1`: the inhibition is 2.16% (inactive).

For the compound `COc1ccc(-c2oc3ncnc(NCCCO)c3c2-c2ccc(OC)cc2)cc1`, the inhibition was -0.03% (inactive).

On to `O=S(=O)(Nc1ccc(O)c2ccccc12)c1ccc(OC(F)(F)F)cc1`, for which the inhibition is -11.4% (inactive).

As for `COc1ccccc1C1=Nc2cccc3cccc(c23)N1`, the inhibition was -15.4% (inactive).

As for `CC(CC(=O)Nc1cc(C(F)(F)F)ccc1Cl)c1ccccc1` (stereo unspecified), the inhibition was 0.82% (inactive).

Turning to `Cc1ccc(NC(=O)c2cc(-c3ccc(C)o3)nc3ccccc23)nc1`, the inhibition was -10.9% (inactive).

Turning to `Cc1cnc(C(=O)OCc2c(C)cc(C(C)(C)C)cc2C)cn1`, the inhibition was -3.52% (inactive).

For the compound `CC(=O)Nc1ccc(-c2csc(NC(=O)Nc3ccccc3)n2)cc1`, the inhibition is 55.2% (inactive).

Regarding `CS(=O)(=O)N(Cc1ccc(Cl)cc1)c1ccc(C(=O)NCCSCc2ccco2)cc1`, the inhibition was 17.9% (inactive).

For the compound `CC1CCN(c2ccc([N+](=O)[O-])cc2C(N)=O)CC1`, the inhibition was -4.56% (inactive).

Turning to `CCCCC[C@H](C)N1C[C@@H](COCc2ccccc2)Oc2cc(N3CC[C@@H](N(C)C)C3)ccc2S1(=O)=O`, the inhibition was 16.6% (inactive).

On to `Cc1cccc(N2CCC(NCc3c(C(=O)N4CCCCC4)nc4c(C)cccn34)CC2)c1`, for which the inhibition was -4.45% (inactive).

Take `CC(C)Cn1cnc2c(SCc3ccc(Cl)cc3)nc(N)nc21`: the inhibition is -12.1% (inactive).

Take `CCCCc1ccc(NC(=S)NCCCN2CCOCC2)cc1`: the inhibition was -11.7% (inactive).

Consider `CCCC(=O)Nc1nc2ccc(NC(=O)c3c(F)c(F)c(OC)c(F)c3F)cc2s1`, for which the inhibition was -1.52% (inactive).

Take `Cc1ccccc1CN1C[C@@H]2C[C@@H](c3cn(C)nc3-c3ccccc3)N3CCC[C@@]23C1=O`: the inhibition is -13.4% (inactive).

On to `O=S(=O)(c1ccccc1)N(Cc1cccc(F)c1)c1ccccc1`, for which the inhibition was -7.22% (inactive).

Regarding `COc1ccc(Oc2cn[nH]c2-c2ccc(OC)cc2O)cc1`, the inhibition is -11.7% (inactive).

Turning to `Cc1cccc(N(CC(=O)Nc2ccc(-c3nc4ccc(C)cc4s3)cc2)S(C)(=O)=O)c1`, the inhibition is 29% (inactive).

Take `COc1cccc(CNc2nc(C(F)(F)F)nc3ccccc23)c1`: the inhibition was -14.3% (inactive).

As for `CCOc1ccc(Cl)cc1-c1cc(C(=O)NCc2cccs2)[nH]n1`, the inhibition is 66.4% (active).

With `COc1ccc2sc(-c3ccc(N(C)C)cc3)c(-c3ccc4cc[nH]c4c3)c2c1`, the inhibition is -13.7% (inactive).

In the case of `Cc1cccc(-c2nc3ccc(C(=O)NCCN4CCN(C)CC4)cc3nc2-c2cccc(C)c2)c1`, the inhibition was 2.79% (inactive).

Regarding `O=C(Nc1ccc(Cl)cc1)Nc1nnc(/C=C/c2ccccc2)s1`, the inhibition was -2.86% (inactive).

On to `CCc1ccc(-c2cc3c(=O)n(CC(=O)NCCCN4CCN(Cc5ccccc5)CC4)nc(C)n3n2)cc1`, for which the inhibition is 34.9% (inactive).

For `C=CCn1c(SCc2csc(C)n2)nc2scc(-c3ccc(C)o3)c2c1=O`, the inhibition was -12.8% (inactive).

With `CCOC(=O)C1(CCOc2ccccc2)CCN(Cc2cc(OC)c(O)cc2Cl)CC1`, the inhibition was -6.73% (inactive).

Turning to `CC(C)c1ccccc1OCC(O)CN(CC(O)COc1cccc2ccccc12)C(C)C` (stereo unspecified), the inhibition was 87.3% (active).

As for `Oc1ccccc1-c1cc(-c2ccc(Cl)cc2)n[nH]1`, the inhibition was -11.6% (inactive).

As for `Cn1sc(=O)c2cc(S(=O)(=O)NC3CC3)ccc21`, the inhibition is 79.8% (active).

In the case of `Cc1oc(-c2ccccc2Cl)[n+]([O-])c1C`, the inhibition is -3.08% (inactive).

In the case of `CCCC(C(=O)n1nc(C)cc1C)C(NS(=O)(=O)c1ccc(C)cc1)c1ccccc1` (stereo unspecified), the inhibition was 1.32% (inactive).

Turning to `CN(c1ccccc1)S(=O)(=O)c1ccc(C(=O)NCCc2ccccc2)cc1`, the inhibition is -3.54% (inactive).

In the case of `CCN1C(=O)[C@H]2[C@@H](c3ccc(-c4ccc(F)cc4)cc3)N[C@@](Cc3ccccc3)(C(=O)OC)[C@H]2C1=O`, the inhibition is -2.41% (inactive).

`OCCNc1nc(Nc2ccc(Cl)c(Cl)c2)nc2ccccc12`: the inhibition was -11.3% (inactive).

With `COc1ccc(-c2cc(C(=O)N(C)Cc3ccccc3)c3ccccc3n2)cc1`, the inhibition is -6.15% (inactive).

On to `CCOC(=O)C1(CCOc2ccccc2)CCN(Cc2ccc(C#CCCO)cc2)CC1`, for which the inhibition is -4.45% (inactive).

Take `Cc1ccc(-c2ccnc3nc(Sc4ncc(C(F)(F)F)cc4Cl)nn23)cc1`: the inhibition is -4.56% (inactive).

Consider `O=C(COc1ccc(Cl)cc1)N1CCN(c2cccc(C(F)(F)F)c2)CC1`, for which the inhibition is 5.85% (inactive).

Turning to `COC(=O)[C@H](Cc1ccccc1)NC(=O)[C@@H]1C[C@H]1[C@@H](NC(=O)OCc1ccccc1)c1ccccc1`, the inhibition is 48% (inactive).

Regarding `COc1cccc(COc2ccc(N(C)S(=O)(=O)c3ccccc3)cc2)c1`, the inhibition is -7.06% (inactive).

As for `COc1ccc(C2CC(c3cccs3)=NN2c2nc(C)c(C(C)=O)s2)cc1OC` (stereo unspecified), the inhibition is 73.4% (active).

As for `Brc1ccccc1C1Nc2cccc3cccc(c23)N1`, the inhibition was 106% (active).

Take `COc1ccc(CCNCc2c(-c3ccccc3)n(C)c3ccccc23)cc1`: the inhibition is 6.74% (inactive).

Turning to `O=C(NCc1ccccc1)C(c1ccccc1)N(C(=O)c1csnn1)c1ccc(F)cc1` (stereo unspecified), the inhibition was -12.2% (inactive).

As to `COc1cccc(NC(=O)C2C(c3ccccc3)C2(Cl)Cl)c1` (stereo unspecified), the inhibition is 0.14% (inactive).

As to `Nc1c(C(=O)c2cccs2)sc2nsc(SCCN3CCCCC3)c12`, the inhibition is 22% (inactive).

On to `COc1ccccc1CN1CCN(C(c2ccccc2)c2ccccc2)CC1`, for which the inhibition is -12.1% (inactive).

Regarding `COc1cccc(CNc2nc(NCc3ccccc3OC)nc3ccsc23)c1`, the inhibition is 35.8% (inactive).

Regarding `COc1ccc(OC)c(NC(=O)CN(C)CCOc2ccc(Br)cc2)c1`, the inhibition was -14.9% (inactive).

For the compound `O=C(NC(=O)c1ccccc1N1CCCCC1)Nc1ccc(Br)cc1`, the inhibition was -13.3% (inactive).

For the compound `COc1ccccc1N1CCN(c2ncnc3sc(C)c(-c4ccccc4)c23)CC1`, the inhibition is -3.66% (inactive).

`COc1ccc(-c2cc(NC=O)c3ncc(-c4ccccc4)n3c2)cc1OC`: the inhibition was 80.3% (active).

With `COc1ccc(-c2csc(Nc3ccc(O)cc3)n2)cc1`, the inhibition is -6.12% (inactive).

As for `COc1cccc(CN(C)CC(O)COC(c2ccccc2)c2ccccc2C)c1` (stereo unspecified), the inhibition was -4.22% (inactive).

Take `CN(C)CCNC(=O)c1ccc(-c2cn3c(-c4ccc(Oc5ccccc5)cc4)cnc3cn2)cc1`: the inhibition is 87.2% (active).

On to `Cc1nc(-c2ccc(Cl)cc2)sc1C1(C)CC(c2ccc(Br)cc2)=NO1` (stereo unspecified), for which the inhibition was -3.75% (inactive).

In the case of `COc1ccc(CCNC(=O)C2CC3Cn4c(nc5cc(C)c(C)cc54)C3N2C)cc1` (stereo unspecified), the inhibition was -13.9% (inactive).

For the compound `CC(=O)C[C@@H](O)CC(=O)[C@H]1OC(=O)CCCCCCc2ccccc21`, the inhibition was -13.1% (inactive).

Consider `COc1cccc(CN(C)CC2CCCN(CCc3ccc(Cl)cc3)C2)c1OC` (stereo unspecified), for which the inhibition was -10.6% (inactive).

On to `Cc1cccc2sc(N(CCCN(C)C)C(=O)CCS(=O)(=O)c3ccccc3)nc12`, for which the inhibition is 7.86% (inactive).

As to `CN1CCN(C2Cc3ccc(Cl)cc3Sc3ccc(F)cc32)CC1` (stereo unspecified), the inhibition is 15% (inactive).

Regarding `O=C(Nc1ccccc1)c1cccnc1Nc1ccccc1`, the inhibition was -4% (inactive).

For the compound `CCOC(=O)C1(C)CCCN(C(=O)c2ccc(F)c(Cl)c2)C1` (stereo unspecified), the inhibition is -12.7% (inactive).

With `CS(=O)(=O)N(CC(O)Cn1c2ccccc2c2ccccc21)c1cccc2ccccc12` (stereo unspecified), the inhibition is 5.69% (inactive).

Take `COc1ccc(CC(N)c2csc(NC(=O)Nc3ccc(C(C)C)cc3)n2)cc1` (stereo unspecified): the inhibition was 11.2% (inactive).
